Experimental data: the supplement of paper PMC9694430

Key:
Test in all cases: thermal shift delta Tm vs DMSO control; higher = stronger stabilization (binding)
Conditions in all cases: 12.5 µM; protein concentration 2 µM
LOC_OS01G57100-cb003 = system: LOC_OS01G57100-cb003
Outline: (§1)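 Rice kinase domain constructs, made in E. coli and purified, were placed in 96-well plates at 2 μM in 19.5 μl of 100 mM potassium phosphate pH 7.5, 150 mM NaCl, 10% glycerol and 5 × SYPRO Orange, with compound in DMSO. A temperature ramp from 25°C to 95°C at 0.05°C/s was used for differential scanning fluorimetry. The melting temperature shift is a triplicate mean compared with DMSO-only protein, derived from Boltzmann fits.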

LOC_OS01G60330-cb001 = system: LOC_OS01G60330-cb001
Outline: as §1

LOC_OS01G60700-cb002 = system: LOC_OS01G60700-cb002
Outline: as §1

LOC_OS01G63280-cb003 = system: LOC_OS01G63280-cb003
Outline: as §1

LOC_OS01G67340-cb003 = system: LOC_OS01G67340-cb003
Outline: as §1

LOC_OS01G70970-cb002 = system: LOC_OS01G70970-cb002
Outline: as §1

LOC_OS02G07810-cb001 = system: LOC_OS02G07810-cb001
Outline: as §1

LOC_OS02G08530-cb003 = system: LOC_OS02G08530-cb003
Outline: as §1

LOC_OS02G14120-cb001 = system: LOC_OS02G14120-cb001
Outline: as §1

LOC_OS02G17970-cb001 = system: LOC_OS02G17970-cb001
Outline: as §1

LOC_OS02G45750-cb003 = system: LOC_OS02G45750-cb003
Outline: as §1

LOC_OS02G54510-cb004 = system: LOC_OS02G54510-cb004
Outline: as §1

LOC_OS03G04050-cb001 = system: LOC_OS03G04050-cb001
Outline: as §1

LOC_OS03G12390-cb001 = system: LOC_OS03G12390-cb001
Outline: as §1

LOC_OS03G27990-cb004 = system: LOC_OS03G27990-cb004
Outline: as §1

LOC_OS03G50450-cb001 = system: LOC_OS03G50450-cb001
Outline: as §1

LOC_OS03G50810-cb003 = system: LOC_OS03G50810-cb003
Outline: as §1

LOC_OS04G35114-cb001 = system: LOC_OS04G35114-cb001
Outline: as §1

LOC_OS04G38480-cb003 = system: T1, LOC_OS04G38480-cb003
T1 sequence (whole entry): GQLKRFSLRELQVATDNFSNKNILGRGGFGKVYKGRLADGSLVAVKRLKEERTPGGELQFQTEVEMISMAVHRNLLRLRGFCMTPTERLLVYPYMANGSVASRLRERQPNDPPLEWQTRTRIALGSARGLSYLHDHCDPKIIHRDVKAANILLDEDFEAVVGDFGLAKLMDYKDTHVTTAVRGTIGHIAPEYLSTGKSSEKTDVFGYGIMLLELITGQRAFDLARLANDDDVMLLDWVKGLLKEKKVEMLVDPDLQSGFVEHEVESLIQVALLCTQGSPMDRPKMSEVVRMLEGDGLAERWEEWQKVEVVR
Outline: as §1

LOC_OS04G41100-cb001 = system: T2, LOC_OS04G41100-cb001
T2 sequence (whole entry): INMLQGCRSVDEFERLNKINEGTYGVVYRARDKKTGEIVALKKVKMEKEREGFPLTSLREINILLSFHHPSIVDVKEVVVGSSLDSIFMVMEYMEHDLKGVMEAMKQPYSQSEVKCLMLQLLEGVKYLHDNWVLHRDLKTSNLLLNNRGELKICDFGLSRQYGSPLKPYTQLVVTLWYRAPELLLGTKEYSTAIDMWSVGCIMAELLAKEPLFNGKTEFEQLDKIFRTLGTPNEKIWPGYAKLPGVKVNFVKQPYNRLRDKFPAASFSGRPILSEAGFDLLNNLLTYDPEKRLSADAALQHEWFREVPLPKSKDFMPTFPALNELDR
Outline: as §1
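Further: purified Escherichia coli-expressed rice kinase domain construct.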

| Structure (SMILES) | thermal shift delta Tm (LOC_OS01G57100-cb003) | thermal shift delta Tm (LOC_OS01G60330-cb001) | thermal shift delta Tm (LOC_OS01G60700-cb002) | thermal shift delta Tm (LOC_OS01G63280-cb003) | thermal shift delta Tm (LOC_OS01G67340-cb003) | thermal shift delta Tm (LOC_OS01G70970-cb002) | thermal shift delta Tm (LOC_OS02G07810-cb001) | thermal shift delta Tm (LOC_OS02G08530-cb003) | thermal shift delta Tm (LOC_OS02G14120-cb001) | thermal shift delta Tm (LOC_OS02G17970-cb001) | thermal shift delta Tm (LOC_OS02G45750-cb003) | thermal shift delta Tm (LOC_OS02G54510-cb004) | thermal shift delta Tm (LOC_OS03G04050-cb001) | thermal shift delta Tm (LOC_OS03G12390-cb001) | thermal shift delta Tm (LOC_OS03G27990-cb004) | thermal shift delta Tm (LOC_OS03G50450-cb001) | thermal shift delta Tm (LOC_OS03G50810-cb003) | thermal shift delta Tm (LOC_OS04G35114-cb001) | thermal shift delta Tm (LOC_OS04G38480-cb003) | thermal shift delta Tm (LOC_OS04G41100-cb001) |
| --- | --- | --- | --- | --- | --- | --- | --- | --- | --- | --- | --- | --- | --- | --- | --- | --- | --- | --- | --- | --- |
| C[C@@H](NC(=O)c1ncnc(N)c1Cl)c1ncc(C(=O)Nc2cc(C(F)(F)F)c(Cl)cn2)s1 | 0.35 °C | 1.01 °C | 1.42 °C | 1.75 °C | 0.42 °C | 0.8 °C | 0.35 °C | 0.67 °C | 0.58 °C | 0.7 °C | 0.64 °C | 6.43 °C | 0.36 °C | 0.49 °C | 0.28 °C | 0.42 °C | -0.01 °C | 0.39 °C | 0.76 °C | 0.71 °C |
| CN1CC[C@H](c2c(O)cc(O)c3c(=O)cc(-c4ccccc4Cl)oc23)[C@H](O)C1 [Flavopiridol (Alvocidib)] | 0.96 °C | 0.94 °C | 0.39 °C | 0.37 °C | -0.01 °C | 1.4 °C | 0.63 °C | 1.53 °C | 1.28 °C | -0.3 °C | 1.64 °C | 0.69 °C | 0.2 °C | 1.66 °C | 1.06 °C | 0.4 °C | 0.4 °C | 2.64 °C | 0.88 °C | 0.66 °C |
| COc1cc(N2CCN(C)CC2)ccc1Nc1ncc2c(n1)N(C)c1ccccc1C(=O)N2 | 0.71 °C | 0.79 °C | 1.11 °C | 0.14 °C | 0.39 °C | 0.32 °C | 0.41 °C | 0.62 °C | 2.52 °C | 0.53 °C | 0.85 °C | 0.32 °C | 0.17 °C | 0.62 °C | 0.11 °C | -0.01 °C | 0.23 °C | 0.35 °C | 1.14 °C | 0.17 °C |
| Cn1cc(-c2ccc3ncc(Cc4ccc5ncccc5c4)n3n2)cn1 | 0.9 °C | 1.91 °C | 0.96 °C | 0.15 °C | 0.76 °C | 0.25 °C | 1.07 °C | 1.43 °C | 2.22 °C | 0.32 °C | 0.5 °C | 0.06 °C | 0.32 °C | -0.22 °C | 0.07 °C | 0.05 °C | 0.44 °C | 2.6 °C | 1.45 °C | 0.07 °C |
| Nc1[nH]nc2nnc(-c3c(-c4ccccc4)nn4ccccc34)cc12 | 1.13 °C | 1.24 °C | 0.92 °C | 0.4 °C | 0.72 °C | 0.68 °C | -0.25 °C | 2.11 °C | 0.36 °C | 0.87 °C | 1.41 °C | 0.54 °C | 0.66 °C | 1.36 °C | 0.56 °C | 1.03 °C | 0.41 °C | 1.11 °C | 0.15 °C | 0.75 °C |
| CC(C)c1cnn2c(NCc3ccccc3-n3cccn3)nc(OC3CCCNC3)nc12 (stereo not given) | 0.42 °C | 1.35 °C | 1.26 °C | 0.47 °C | 0.65 °C | 0.27 °C | 0.85 °C | 0.74 °C | -0.11 °C | 2.44 °C | 0.32 °C | -0.14 °C | 0.32 °C | 0.22 °C | 0.11 °C | 0.09 °C | 0.5 °C | 0.48 °C | 1.13 °C | 0.57 °C |
| OC1CCC(Oc2cccc3cnc(Nc4ccc5nc[nH]c5c4)nc23)CC1 (stereo not given) | 1.84 °C | 13.9 °C | -0.02 °C | 4.52 °C | 5.84 °C | 8.36 °C | -0.24 °C | 4.55 °C | 11.4 °C | 0.06 °C | 17.1 °C | 2.66 °C | 0.39 °C | 8.52 °C | 5.39 °C | 7.93 °C | 7.28 °C | 7.42 °C | 4.8 °C | 5.03 °C |
| Cc1cc(Nc2nc(N[C@@H](C)c3ccc(F)cc3)c(C#N)cc2F)n[nH]1 | 0.56 °C | 7.34 °C | 0.15 °C | 0.61 °C | -0.08 °C | 1.7 °C | 0.48 °C | 1.49 °C | 7.95 °C | 0.2 °C | 4.55 °C | 2.52 °C | 0.11 °C | 4.41 °C | 0.57 °C | 1.39 °C | 4.44 °C | 1.88 °C | 2.31 °C | 1.28 °C |
| O=C(O)[C@]1(Cc2cccc(Nc3nccs3)n2)CC[C@@H](Oc2cccc(Cl)c2F)CC1 | 5.7 °C | 1.72 °C | -1.18 °C | 0.43 °C | 3.34 °C | 9.45 °C | 0.53 °C | 5.62 °C | 13.5 °C | 0.24 °C | 1.57 °C | 4.63 °C | 0.19 °C | 7.89 °C | 0.23 °C | 1.68 °C | 2.52 °C | 9.74 °C | 4.53 °C | 0.24 °C |
| CNCc1ccc(-c2cc(-c3nc(-c4ccc(S(=O)(=O)C(C)C)cc4)cnc3N)on2)cc1 | 1.41 °C | 0.91 °C | 1.58 °C | 0.5 °C | 0.06 °C | 0.3 °C | 2.33 °C | 1.56 °C | 2.23 °C | 1.43 °C | 2.46 °C | 0.28 °C | 0.32 °C | 0.54 °C | 0.33 °C | 0.34 °C | 0.97 °C | 4.33 °C | 1 °C | 0.22 °C |
| CCCS(=O)(=O)Nc1ccc(F)c(C(=O)c2c[nH]c3ncc(Cl)cc23)c1F | 0.54 °C | 2.26 °C | 1.16 °C | 5.8 °C | -0.05 °C | 2.74 °C | 1.49 °C | 0.84 °C | 1.51 °C | 0.28 °C | 1.97 °C | 1.14 °C | 0.77 °C | 0.99 °C | 0.46 °C | 0.97 °C | 0.43 °C | 1.85 °C | 0.12 °C | 0.83 °C |
| CCOc1cc(N2CCC(O)CC2)ccc1Nc1ncc2c(n1)N(C)c1ccccc1C(=O)N2C | 1.56 °C | 0.82 °C | 1.24 °C | -0.13 °C | -0.04 °C | 0.52 °C | 0.39 °C | 0.9 °C | -0.64 °C | 0.7 °C | -0.35 °C | -0.02 °C | 0.11 °C | 2.48 °C | -0.12 °C | 0.38 °C | 0.11 °C | 0.71 °C | 1.18 °C | 0.38 °C |
| CC#CC(=O)Nc1ccc2ncnc(Nc3cccc(Br)c3)c2c1 | -0.79 °C | 0.53 °C | 1.56 °C | 0.9 °C | 1.06 °C | 0.37 °C | 0.86 °C | 1.43 °C | 2.95 °C | 1.1 °C | -0.66 °C | 0.79 °C | 0.48 °C | 0.54 °C | 0.39 °C | -0.04 °C | 1.24 °C | 3.68 °C | 1.41 °C | 0.03 °C |
